A selection: hits, their analogues and other compounds. The true share with any hit is near 3.5%.
BoNT-A LC inh2: inhibitors of Botulinum neurotoxin A light chain protease; multiplex microsphere protease substrate cleavage, flow cytometry; inhibition, % at 10 µM; 360,000 tested, 0.17% active; AID 588499; note: plate controls were buffer without enzyme for full effect and enzyme alone for no effect
BoNT-F LC inh: blocks Botulinum neurotoxin F light chain protease; Multiplex microsphere protease cleavage assay, flow cytometry; inhibition, % at 10 µM; 360,000 tested, 0.22% active; in the data active = inhibition above about 35%, passing the limit was not always enough; inconclusive = no clear call, values can overlap the other calls; note: plate controls were buffer without enzyme for full effect and enzyme alone for no effect
Bead autofluor: compound fluorescence in toxin protease inhibitor counterscreen | compound autofluorescence counterscreen, microsphere flow cytometry; hits give high values | fluorescence intensity (no concentration beside the values) | 360,000 tested, 3.1% active | AID 624483; in the data active = fluorescence intensity above about 16000; inconclusive = no clear call, values can overlap the other calls
Anthrax LF prot: blocks Bacillus anthracis lethal factor protease. P15917. multiplex microsphere protease cleavage assay, LF. inhibition, % at 10 µM. 360,000 tested, 0.12% active. AID 588501; note: plate controls were buffer without enzyme for full effect and enzyme alone for no effect
The depositor's hits bear a star. Cut-off read from the data, not from the text of the source, unless noted: active = inhibition above about 30%; inconclusive = no clear call, values can overlap the other calls; inactive = below that.

What do the screens show for `CNC(=O)C[C@@H]1C(=O)N(CCc2ccccc2)CC1(C)C`?
BoNT-A LC inh2: 0; BoNT-F LC inh: 2; Bead autofluor: 3584; Anthrax LF prot: -4

What do the screens show for `CCn1c(SCC(=O)N/N=C/c2ccc(OC)c(OC)c2)nc2ccccc21`?
BoNT-A LC inh2: 1; BoNT-F LC inh: -2; Bead autofluor: 22575*; Anthrax LF prot: 0

How did Cc1ccc(-c2csc(NC(=O)CSc3ncn(-c4ccccc4)n3)n2)cc1 do in these assays?
BoNT-A LC inh2: -1; BoNT-F LC inh: -8; Bead autofluor: 4310; Anthrax LF prot: -6

How did Cc1ccc(NC(=O)c2cc(NC(=O)C3CC=CCC3C(=O)O)ccc2N2CCOCC2)cc1 (stereo unspecified) do in these assays?
BoNT-A LC inh2: 0; BoNT-F LC inh: -4; Bead autofluor: 3202; Anthrax LF prot: 7

What do the screens show for `Cc1ccc(OC(F)F)c(NC(=O)Nc2cccc(C(F)(F)F)c2)c1`?
BoNT-A LC inh2: 1; BoNT-F LC inh: -4; Bead autofluor: 19099*; Anthrax LF prot: -3

Results for CCOC(=O)C1C2C=CC3(CN(c4ccccc4CC)C(=O)C13)O2 (stereo unspecified) ?
BoNT-A LC inh2: 0; BoNT-F LC inh: -6; Bead autofluor: 3234; Anthrax LF prot: -1

How did Nc1cc(=O)[nH]c(SCC(=O)N2CCc3ccccc3C2)n1 do in these assays?
BoNT-A LC inh2: 0; BoNT-F LC inh: 1; Bead autofluor: 20269*; Anthrax LF prot: 0

Results for Cc1csc(C(=O)O)c1NC(=O)c1ccc(F)cc1 ?
BoNT-A LC inh2: 0; BoNT-F LC inh: -12; Bead autofluor: 3044; Anthrax LF prot: 4

How did CCS(=O)(=O)c1ccc2oc(Nc3cc(C)cc(C)c3)nc2c1 do in these assays?
BoNT-A LC inh2: -1; BoNT-F LC inh: -2; Bead autofluor: 20341*; Anthrax LF prot: -2

How did c1ccc(OCCn2cnc3ccccc32)cc1 do in these assays?
BoNT-A LC inh2: inconclusive; BoNT-F LC inh: 25; Bead autofluor: 17262*; Anthrax LF prot: -4

Results for O=C(NCCCN1CCOCC1)c1ccc(CS(=O)(=O)c2cccc(C(F)(F)F)c2)o1 ?
BoNT-A LC inh2: -2; BoNT-F LC inh: -4; Bead autofluor: 22992*; Anthrax LF prot: -2

Results for NC(CCc1ccccc1)c1csc(Nc2nccc(C(F)(F)F)n2)n1 (stereo unspecified) ?
BoNT-A LC inh2: 0; BoNT-F LC inh: -16; Bead autofluor: 3652; Anthrax LF prot: -1

Results for CCOC(=O)c1sc(NC(=O)CSc2nc3ccccc3o2)c(C(=O)OCC)c1C ?
BoNT-A LC inh2: 0; BoNT-F LC inh: -10; Bead autofluor: 2443; Anthrax LF prot: 1

What do the screens show for `CSc1ccc(CN2CCC2(C)C(=O)NCc2cccc(C(F)(F)F)c2)cc1` (stereo unspecified)?
BoNT-A LC inh2: -1; BoNT-F LC inh: -2; Bead autofluor: 3652; Anthrax LF prot: -2

Results for O=C(NCc1ccccc1)c1ccc(CN2CCOCC2)cc1 ?
BoNT-A LC inh2: 0; BoNT-F LC inh: -9; Bead autofluor: 2419; Anthrax LF prot: -4

How did COc1ccccc1NC(=O)/C(=C\c1cccnc1)NC(=O)c1ccc(C)cc1 do in these assays?
BoNT-A LC inh2: 0; BoNT-F LC inh: 5; Bead autofluor: 5884; Anthrax LF prot: 0

What do the screens show for `CCCC(=O)NC(Nc1ccc(S(=O)(=O)Nc2cc(C)on2)cc1)(C(=O)OCC)C(F)(F)F` (stereo unspecified)?
BoNT-A LC inh2: 0; BoNT-F LC inh: 0; Bead autofluor: 8537; Anthrax LF prot: 3

Results for CC1(C)CC(N2CCOCC2)=CC(=[N+]2CCOCC2)C1 ?
BoNT-A LC inh2: 0; BoNT-F LC inh: -3; Bead autofluor: 4565; Anthrax LF prot: -6

Results for CCOc1ccc(Cl)cc1-c1cc(C(=O)NCCOC)[nH]n1 ?
BoNT-A LC inh2: 1; BoNT-F LC inh: 6; Bead autofluor: 3568; Anthrax LF prot: 0

How did CCOC(=O)CSc1nnc(Cc2cc(=O)[nH]c(=O)[nH]2)n1-c1cccc(OC)c1 do in these assays?
BoNT-A LC inh2: inconclusive; BoNT-F LC inh: -1; Bead autofluor: 21403*; Anthrax LF prot: -14

Results for CC(=O)Nc1ccc(S(=O)(=O)Oc2ccc(N3C(=O)C4CCCCC4C3=O)cc2)cc1 (stereo unspecified) ?
BoNT-A LC inh2: inconclusive; BoNT-F LC inh: -1; Bead autofluor: 19304*; Anthrax LF prot: -6

What do the screens show for `COc1ccc(C(=O)N2CCCc3ccccc32)cc1OC`?
BoNT-A LC inh2: -2; BoNT-F LC inh: -6; Bead autofluor: 4138; Anthrax LF prot: 6

How did CC1CCN(CC(=O)N2CC(=O)Nc3ccccc32)CC1 do in these assays?
BoNT-A LC inh2: inconclusive; BoNT-F LC inh: -1; Bead autofluor: 22135*; Anthrax LF prot: 1

Results for COc1ccc(C(=O)NCc2cccnc2)cc1S(=O)(=O)N1CCOCC1 ?
BoNT-A LC inh2: inconclusive; BoNT-F LC inh: -5; Bead autofluor: 21445*; Anthrax LF prot: 1

How did Cc1ccc(Oc2nn[nH]n2)cc1 do in these assays?
BoNT-A LC inh2: 0; BoNT-F LC inh: 4; Bead autofluor: 11115; Anthrax LF prot: 0

How did O=C(COc1ccc(S(=O)(=O)NC2CCCCC2)cc1Cl)Nc1ccc2c(c1)OCO2 do in these assays?
BoNT-A LC inh2: -4; BoNT-F LC inh: -7; Bead autofluor: 25024*; Anthrax LF prot: -3

Results for Cc1ccc(-c2nnn(CC(=O)N(CC(=O)NC3CCCC3)c3cnc4ccccc4c3)n2)o1 ?
BoNT-A LC inh2: 1; BoNT-F LC inh: 0; Bead autofluor: 20315*; Anthrax LF prot: -1

Results for COc1ccc(S(=O)(=O)Nc2ccc3ccccc3c2)cc1C ?
BoNT-A LC inh2: -4; BoNT-F LC inh: -6; Bead autofluor: 25259*; Anthrax LF prot: 1

What do the screens show for `Cc1ccccc1Cn1cnc2ccccc21`?
BoNT-A LC inh2: -1; BoNT-F LC inh: -12; Bead autofluor: 4632; Anthrax LF prot: 1

Results for CCOC(=O)N1CCN(S(=O)(=O)c2ccc(OCC)c(C)c2)CC1 ?
BoNT-A LC inh2: 0; BoNT-F LC inh: -6; Bead autofluor: 2116; Anthrax LF prot: 3

What do the screens show for `Cc1nn(C)c(=O)n1-c1ccc(Oc2ccccc2)cc1`?
BoNT-A LC inh2: 3; BoNT-F LC inh: 4; Bead autofluor: 21312*; Anthrax LF prot: -2

How did CCOC(=O)N1CCN(C(=O)C[C@@H]2C[C@@]3(C(=O)OCC)CCC=C3N(Cc3cccc4ccccc34)C2=O)CC1 do in these assays?
BoNT-A LC inh2: 0; BoNT-F LC inh: 0; Bead autofluor: 5861; Anthrax LF prot: -6

Results for CCS(=O)(=O)c1ccc(O)c(NC(=O)COc2ccccc2)c1 ?
BoNT-A LC inh2: 0; BoNT-F LC inh: 2; Bead autofluor: 11012; Anthrax LF prot: -1

Compound activity as filed in PubChem BioAssay.
